Results filed as inconclusive are left out. Calls of active or inactive are those of the source. Unless noted, the call rests on the fitted dose curve; in most records, active means well fitted curve in the direction sought with a large enough effect in the repeat runs; inconclusive means weak or mixed curves; inactive means no such curve, though single readings can be large; an effect the other way counts as inactive or inconclusive.
What was measured:
[1] = qHTS assay to identify small molecule agonists of H2AX (AID 1224845; active means well fitted activation curve with a large enough effect in the signal ratio in the repeat runs, not every such curve was filed as active; the % refers to the signal ratio)
Method in brief: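 Wild-type CHO-K1 cells plated overnight, then exposed 3 hr at 37C to compounds at 15 concentrations (0.76% DMSO). Lysed, then HTRF anti-pH2AX(S139)-cryptate/anti-H2AX-d2 detection after 24 hr at room temperature; emissions 665 and 620 nm.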

[2] = qHTS assay to identify small molecule agonists of the hypoxia (HIF-1) signaling pathway (AID 1224846; active means well fitted activation curve with a large enough effect in the signal ratio in the repeat runs, not every such curve was filed as active; the % refers to the signal ratio)
Method in brief: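 Agonist mode reporter screen. ME-180 cells stably expressing bla under HRE control received test compounds in DMSO for 17 hrs (37C, 5% CO2), and beta-lactamase activity was then detected with the CCF4-AM FRET substrate.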

[3] = qHTS assay to identify small molecule agonists of H2AX - cell viability counter screen (AID 1224847; calls by dose curve; further: top concentration of the series differs between compounds; nearly all actives have a fitted effect of over 30% in size)
Method in brief: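 Read-out: CellTiter-Glo luminescence, 30 min RT. Cells: wild-type CHO-K1, 1000/well, 10% FBS, plated overnight at 37C. Treatment: 15 concentrations, 3 hr, 37C, 0.76% DMSO.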

[4] = qHTS assay to identify small molecule antagonists of the estrogen related receptor (ERR) signaling pathway from Tox21 library (AID 1224848); further: nearly all actives have a fitted effect of over 50% in size
Method in brief: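 First, 2,000 ERR cells per well were plated and held 6 h at 37 C/5% CO2. Next, compounds in DMSO were pinned in and left 18 h at 37 C. Finally, ONE-Glo was added and luminescence read after 30 min at room temperature.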

[5] = qHTS RealTime-Glo MT Cell Viability Assay in HepG2 cells - 24 hour (AID 1224867); further: nearly all actives have a fitted effect of over 50% in size
Method in brief: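 Compound treatment began 5 h after plating HepG2 cells (600/well) with NanoLuc luciferase and prosubstrate. Plates stayed at 37 C for 40 h; luminescence was captured at six time points, 0 h through 40 h.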

[6] = qHTS RealTime-Glo MT Cell Viability Assay in HEK293 cells - 32 hour (AID 1224868); further: top concentration of the series differs between compounds; nearly all actives have a fitted effect of over 50% in size
Method in brief: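 Quantitative high-throughput screen of the Tox21 10K library in HEK293: cells and RealTime-Glo reagents plated together, compound added at 5 h, luminescence monitored through 40 h at 37 C.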

[7] = A CellTox Green Cytotoxicity Assay to monitor cytotoxicity in HEK293 cells - 0 hour (AID 1224869); further: nearly all actives have a fitted effect of over 50% in size
Method in brief: (§1)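 Dead-cell fluorescence measured kinetically: asymmetric cyanine dye, HEK293, 600 cells/well, 5 h settle, 23 nL cpd/DMSO, 37 C, reads 0–40 h every 8 h.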

[8] = qHTS RealTime-Glo MT Cell Viability Assay in HepG2 cells - 40 hour (AID 1224870); further: nearly all actives have a fitted effect of over 50% in size; further: potency means the concentration at half of the fitted maximal effect
Method in brief: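 HepG2 cells mixed with RealTime-Glo MT reagents (NanoLuc plus cell-permeant prosubstrate) were seeded at 600 cells/well, incubated 5 h at 37 C/5% CO2, then pinned with compounds in DMSO; nonlytic luminescence tracked viability during 40 h treatment.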

[9] = A CellTox Green Cytotoxicity Assay to monitor cytotoxicity in HEK293 cells - 40 hour (AID 1224871); further: nearly all actives have a fitted effect of over 45% in size
Method in brief: as §1

[10] = qHTS assay to identify small molecule agonists of the estrogen related receptor (ERR) signaling pathway from Tox21 library (AID 1224849; calls by dose curve; further: nearly all actives have a fitted effect of over 15% in size)
Method in brief: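 Quantitative HTS in agonist format: NTP ERR cell line, compounds transferred in DMSO after 6 h plating, 18 h incubation at 37 C, ONE-Glo luminescence endpoint.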
On the % scale 0 is the no-effect control and ±100 the full control effect.

C[N+](C)(CCOc1ccccc1)Cc1cccs1
inactive: Potency [1] | outcome [2] | outcome [3] | Potency [4] | outcome [5] | Potency [6] | outcome [7] | Potency [9]
active: Potency [8] 23.9 µM

CC(C)c1ccc2ncccc2c1
inactive: Potency [1] | outcome [2] | outcome [3] | Potency [4] | outcome [10] | outcome [5] | Potency [6] | outcome [7] | Potency [8] | Potency [9]

C=COCC1CCC(COC=C)CC1 (stereo not drawn)
inactive: Potency [1] | outcome [2] | outcome [3] | Potency [4] | outcome [10] | outcome [5] | Potency [6] | outcome [7] | Potency [8] | Potency [9]

COCCOCC(OC)OC
inactive: Potency [1] | outcome [2] | outcome [3] | Potency [4] | outcome [10] | outcome [5] | Potency [6] | outcome [7] | Potency [8] | Potency [9]

NC(=O)Cc1cccc2ccccc12
inactive: Potency [1] | outcome [2] | outcome [3] | outcome [5] | Potency [6] | outcome [7] | Potency [8] | Potency [9]

C[C@H]1C[C@H]2[C@@H]3CCC4=CC(=O)C=C[C@]4(C)[C@H]3C(=O)C[C@]2(C)[C@@]1(O)C(=O)CO
inactive: Potency [1] | outcome [2] | outcome [3] | Potency [4] | outcome [10] | outcome [5] | Potency [6] | outcome [7] | Potency [8] | Potency [9]

OCCCCCO
inactive: Potency [1] | outcome [2] | outcome [3] | Potency [4] | outcome [10] | outcome [5] | Potency [6] | outcome [7] | Potency [8] | Potency [9]

O=CN(CCO)CCO
inactive: Potency [1] | outcome [2] | outcome [3] | Potency [4] | outcome [10] | outcome [5] | Potency [6] | outcome [7] | Potency [8] | Potency [9]

C[N+]1(CC2COC(c3ccccc3)(c3ccccc3)O2)CCCCC1 (stereo not drawn)
inactive: activation (H2AX phosphorylation) [1] -1.86% [at 31.6 µM] | activation [2] 0.207% [at 15.8 µM] | activity change, negative = cytotoxicity [3] -1.84% [at 31.6 µM] | activity, negative = inhibition [4] 4.63% [at 19 µM] | activity change, positive = activation [10] 2.6% [at 19 µM] | activity change, negative = cytotoxicity [5] -0.511% [at 15.8 µM] | activity change, negative = cytotoxic [6] -5.88% [at 15.8 µM] | cytotoxicity [7] -9.06% [at 15.8 µM] | cytotoxicity increase [9] -8.19% [at 15.8 µM]

CC(C)(C)c1ccc(-c2ccc(C(C)(C)C)cc2)cc1
inactive: Potency [1] | outcome [2] | outcome [3] | Potency [4] | outcome [10] | outcome [5] | Potency [6] | outcome [7] | Potency [8] | Potency [9]

CCOC(=O)COC(=O)c1ccccc1C(=O)OCC
inactive: Potency [1] | outcome [2] | outcome [3] | Potency [4] | outcome [10] | outcome [5] | Potency [6] | outcome [7] | Potency [8] | Potency [9]

O=C1NC(=O)C2CC=CCC12 (stereo not drawn)
inactive: Potency [1] | outcome [2] | outcome [3] | Potency [4] | outcome [10] | outcome [5] | Potency [6] | outcome [7] | Potency [8] | Potency [9]

Nc1c2c(nc3c1CCC3)CCCC2
inactive: Potency [1] | outcome [2] | outcome [3] | Potency [4] | outcome [10] | outcome [5] | Potency [6] | outcome [7] | Potency [8] | Potency [9]

CC(C#N)(CCC(=O)O)N=NC(C)(C#N)CCC(=O)O (stereo not drawn)
inactive: Potency [1] | outcome [2] | outcome [3] | Potency [4] | outcome [10] | outcome [5] | Potency [6] | outcome [7] | Potency [8] | Potency [9]

CC1(C)OC[C@@H](COC(=O)CCc2ccc(OC[C@@H](O)CNCCNC(=O)N3CCOCC3)cc2)O1
inactive: Potency [1] | outcome [2] | outcome [3] | Potency [4] | outcome [10] | outcome [5] | Potency [6] | outcome [7] | Potency [8] | Potency [9]

CC(C)(C#N)Nc1nc(Cl)nc(NC2CC2)n1
inactive: Potency [1] | outcome [2] | outcome [3] | outcome [5] | Potency [6] | outcome [7] | Potency [8] | Potency [9]

FB(F)F
inactive: Potency [1] | outcome [2] | outcome [3] | Potency [4] | outcome [10] | outcome [5] | Potency [6] | outcome [7] | Potency [8] | Potency [9]

O=C(O)CC(C(=O)O)S(=O)(=O)O (stereo not drawn)
inactive: Potency [1] | outcome [2] | outcome [3] | Potency [4] | outcome [10] | outcome [5] | Potency [6] | outcome [7] | Potency [8] | Potency [9]

COc1cc(C)nc(-n2nc(C)cc2OC)n1
inactive: Potency [1] | outcome [2] | outcome [3] | Potency [4] | outcome [10] | outcome [5] | Potency [6] | outcome [7] | Potency [8] | Potency [9]

CC(=O)Oc1cccc(C)c1
inactive: Potency [1] | outcome [2] | outcome [3] | Potency [4] | outcome [10] | outcome [5] | Potency [6] | outcome [7] | Potency [8] | Potency [9]

CC(C)[C@H]1CC[C@@H](C)CC1=O
inactive: Potency [1] | outcome [2] | outcome [3] | outcome [5] | Potency [6] | outcome [7] | Potency [8] | Potency [9]

CCOC(=O)c1ccccc1
inactive: Potency [1] | outcome [2] | outcome [3] | Potency [4] | outcome [10] | outcome [5] | Potency [6] | outcome [7] | Potency [8] | Potency [9]

CCCCN1C=CN(C)C1
inactive: activation (H2AX phosphorylation) [1] -0.0666% [at 31.6 µM] | activation [2] -0.256% [at 15.8 µM] | activity change, negative = cytotoxicity [3] -1.83% [at 31.6 µM] | activity, negative = inhibition [4] 18.5% [at 19 µM] | activity change, positive = activation [10] 9.96% [at 19 µM] | activity change, negative = cytotoxicity [5] 3.12% [at 15.8 µM] | activity change, negative = cytotoxic [6] 8.51% [at 15.8 µM] | activity change, negative = cytotoxic [8] -0.384% [at 15.8 µM] | cytotoxicity increase [9] -12.1% [at 15.8 µM]

CC(C)CC(C)(N)C#N (stereo not drawn)
inactive: Potency [1] | outcome [2] | outcome [3] | outcome [5] | Potency [6] | outcome [7] | Potency [8]

From PubChem BioAssay (Tox21)
